In PubChem BioAssay (NCI):
About 79,000 compounds went through this panel and 15% of them were active in at least one assay; those are over-represented in the sample as a whole. A number with no mark means an inactive call. Active and inactive are the calls of the source. Rule as the data show it: active = growth inhibition above about 70%; inactive = the rest.

Columns and labels:
[1] = NCI Yeast Anticancer Drug Screen. Data for the rad50 strain (AID 155);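 also: 0% = growth of vehicle-only cultures of the same strain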; details: S. cerevisiae rad50 strain growth inhibition, stronger effect = higher value
Procedure, shortened: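 Cells are treated with compound, grown, and their growth is then scored against vehicle-only cultures of the same repair-deficient yeast strain.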

[2] = NCI Yeast Anticancer Drug Screen. Data for the mec2-1 strain (AID 157); details: S. cerevisiae mec2-1 strain, stronger effect = higher value
Procedure, shortened: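 Test agents were screened against the mec2-1 yeast strain, with defined DNA repair or cell cycle alteration. Growth was scored as inhibition against vehicle-only controls.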

[3] = NCI Yeast Anticancer Drug Screen. Data for the sgs1 mgt1 strain (AID 161);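 also: 0% = growth of cultures given vehicle only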; details: S. cerevisiae sgs1 mgt1 strain, stronger effect = higher value
Procedure, shortened: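 Inhibition of yeast growth, normalised to vehicle-treated controls, is reported for a strain bearing genetic alterations in DNA damage repair.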

[4] = NCI Yeast Anticancer Drug Screen. Data for the cln2 rad14 strain (AID 165);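 also: 0% = growth equal to vehicle treated cultures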; details: S. cerevisiae cln2 rad14 strain, stronger effect = higher value
Procedure, shortened: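 Growth of compound-exposed yeast (cln2 rad14 genotype) measured and expressed as inhibition relative to vehicle.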

[5] = NCI Yeast Anticancer Drug Screen. Data for the bub3 strain (AID 167); details: S. cerevisiae bub3 mutant strain, stronger effect = higher value
Procedure, shortened: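 Part of a panel of yeast mutants defective in DNA damage repair or cell cycle regulation. Each strain is grown with compound, and inhibition is calculated relative to solvent-treated cultures.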

[6] = NCI Yeast Anticancer Drug Screen. Data for the mlh1 rad18 strain (AID 175); details: S. cerevisiae mlh1 rad18 strain growth inhibition, stronger effect = higher value
Procedure, shortened: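 In this whole-cell yeast screen, a strain with altered DNA damage repair is challenged with compound, and its growth is measured against matched vehicle-treated controls.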

[7] = at 5.0 µM (retest, dose inferred, filed as 0.5)
[8] = at 50.0 µM (retest, dose inferred, filed as 5.0)

SMILES | growth inhibition [1, 7] | growth inhibition [1, 8] | growth inhibition ([1]; at 50.0 µM) | growth inhibition [2, 7] | growth inhibition [2, 8] | growth inhibition ([2]; at 50.0 µM) | growth inhibition [3, 7] | growth inhibition [3, 8] | growth inhibition ([3]; at 50.0 µM) | growth inhibition [4, 7] | growth inhibition [4, 8] | growth inhibition ([4]; at 50.0 µM) | growth inhibition [5, 7] | growth inhibition [5, 8] | growth inhibition ([5]; at 50.0 µM) | growth inhibition [6, 7] | growth inhibition [6, 8] | growth inhibition ([6]; at 50.0 µM)
CN(C)c1ccc(/C=C/c2ccnc3ccccc23)cc1Cl | 23% | 95% (active) | -10.1% | 4% | 97% (active) | -4.1% | 0% | 97% (active) | 66.8% | -6% | 94% (active) | -12.6% | 2% | 97% (active) | 29.4% | -3% | 95% (active) | 5.25%
C/C(=N/NC(=S)Nc1ccc(C)cc1)c1ccccn1 | 31% | 99% (active) | 79.2% (active) | 33% | 99% (active) | 84.9% (active) | 32% | 99% (active) | 88.5% (active) | -15% | 99% (active) | 88.3% (active) | -7% | 99% (active) | 90% (active) | 20% | 99% (active) | 87.9% (active)
COc1ccc(-c2cc(-c3ccc4c(c3)CC(C)O4)nc(N)n2)cc1 (configuration not stated) | 20% | 1% | 90.8% (active) | 0% | -14% | 90.8% (active) | 20% | 3% | 91.2% (active) | 19% | 15% | 86.5% (active) | 19% | 15% | 88.7% (active) | -16% | -19% | 88.7% (active)
CC(=O)OC1C2C3C(C=CC2[C@H]1OC(C)=O)C1C3C=CC2C1C(OC(C)=O)[C@@H]2OC(C)=O (some centres not stated) | 3% | 14% | 18.4% | -1% | 21% | 11.8% | -173% | 11% | 5.2% | -2% | 13% | 14.3% | -2% | 4% | -1.9% | 12% | 30% | 12.9%
O=C(Nc1ccc(O)cc1O)c1ccccc1 | 2% | 53% | 85% (active) | -15% | 61% | 76.7% (active) | 6% | 82% (active) | 90.4% (active) | 7% | 50% | 72.3% (active) | 11% | 46% | 89.2% (active) | 3% | 76% (active) | 85.1% (active)
CCCCCCCCCCCCCCCC(=O)NCC[N+](CC)(CC)Cc1ccc(C[N+](CC)(CC)CCNC(=O)CCCCCCCCCCCCCCC)cc1 | 99% (active) | 99% (active) | 99.3% (active) | 99% (active) | 100% (active) | 99.6% (active) | 99% (active) | 100% (active) | 99.5% (active) | 99% (active) | 99% (active) | 99.3% (active) | 98% (active) | 99% (active) | 99.5% (active) | 97% (active) | 99% (active) | 99.3% (active)
C=CCNc1nc2c(s1)C(=O)c1ccccc1C2=O | 95% (active) | 98% (active) | 90.8% (active) | 99% (active) | 99% (active) | 93.3% (active) | 100% (active) | 99% (active) | 93.9% (active) | 76% (active) | 99% (active) | 91.8% (active) | 99% (active) | 99% (active) | 91.9% (active) | 98% (active) | 98% (active) | 88% (active)
CCCCCC/C=C1\CCC(CN2CCOCC2)C1=O (configuration not stated) | 53% | 96% (active) | 81.7% (active) | 23% | 97% (active) | 52% | 16% | 96% (active) | 79.7% (active) | 25% | 79% (active) | 63% | 48% | 98% (active) | 82.5% (active) | 59% | 97% (active) | 74.8% (active)
CCN(CC)COC(=S)S | 8% | 99% (active) | 97.7% (active) | -3% | 100% (active) | 83.1% (active) | 11% | 99% (active) | 99% (active) | 5% | 97% (active) | 44% | -11% | 99% (active) | 97.3% (active) | 15% | 99% (active) | 98.5% (active)
